Screening data (PubChem BioAssay)
HepG2 viability = HepG2 cytotoxicity, counter-screen for TGF-b inhibitors; HepG2 CAGA-GFP viability, ATP luminescence, 18 h; Potency, µM (series often up to 46.1 µM), for inactives: at the top dose activity change, negative = cytotoxicity, most hits filed as cytotoxic; 0.76% of 410,000 active
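CellTiter-Glo luminescence gave cytotoxicity after 18 hours at 37 degrees C. The cells were HepG2 CAGA-GFP in 1% FBS DMEM, stimulated with 500 pg/mL TGF-beta after compound addition. %Activity was normalised to no-cell wells (complete cell-killing) and DMSO (no toxicity), and curves were fitted and classified.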
ATXN2 expr inh = ATXN2 expression inhibition; HEK-293 ATXN2-luciferase reporter, luminescence, 24 h; Potency, µM (highest dose often 57 µM), for the others: at the top dose activity change, negative = inhibition, hits mostly inhibitors; 0.72% of 360,000 active; further: on the % scale 0 is the no-effect control and ±100 the full control effect; nearly all actives have a fitted effect of over 55% in size
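ATXN2-luciferase reporter cells (luciferase flanked by upstream and downstream ATXN2 gene portions) were treated 24 h at 37 °C with compounds at up to 57 uM. SteadyGlo luminescence gave expression; GF-AFC fluorescence gave viability.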
TGFb SMAD3 inh = blocks TGF-b signaling; HepG2 CAGA-GFP TGF-b/SMAD3 reporter, GFP fluorescence, 18 h; TGF-beta stimulated, 500 pg/mL final; Potency, µM (series often up to 46.1 µM), without a hit: top-dose activity, negative = inhibition, most hits filed as inhibitors; 1.2% of 410,000 active; further: on the % scale 0 is the no-effect control and ±100 the full control effect; nearly all actives have a fitted effect of over 65% in size
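Cell-based qHTS in HEPG2 carrying a CAGA-GFP Smad reporter; compounds added before 500 pg/mL final TGF-beta, 18 h incubation at 37 degrees C, GFP fluorescence quantified per cell by imaging cytometry.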
ATXN viability = reduces viability in counter-screen for ATXN expression inhibitors; Potency, µM (titrated, usually from 56.7 µM), hits mostly cytotoxic; S2 cells (HEK-293 line with an ATXN2-luciferase reporter) viability, CellTiter-Fluor protease fluorescence, 24 h; 0.49% of 400,000 active; further: nearly all actives have a fitted effect of over 40% in size
RORg inh = blocks mouse ROR gamma transcriptional activity. P51450. Drosophila S2 Gal4-RORgamma UAS-luciferase reporter, 20 h. Potency, µM (titrated, usually from 53.6 µM), inactives show at the top dose activity change, negative = inhibition, hits mostly inhibitors. 5.4% of 310,000 active. AID 2551; further: on the % scale 0 is the no-effect control and ±100 the full control effect; nearly all actives have a fitted effect of over 60% in size
Target sequence (P51450 whole entry, looked up, the tested form may be a part): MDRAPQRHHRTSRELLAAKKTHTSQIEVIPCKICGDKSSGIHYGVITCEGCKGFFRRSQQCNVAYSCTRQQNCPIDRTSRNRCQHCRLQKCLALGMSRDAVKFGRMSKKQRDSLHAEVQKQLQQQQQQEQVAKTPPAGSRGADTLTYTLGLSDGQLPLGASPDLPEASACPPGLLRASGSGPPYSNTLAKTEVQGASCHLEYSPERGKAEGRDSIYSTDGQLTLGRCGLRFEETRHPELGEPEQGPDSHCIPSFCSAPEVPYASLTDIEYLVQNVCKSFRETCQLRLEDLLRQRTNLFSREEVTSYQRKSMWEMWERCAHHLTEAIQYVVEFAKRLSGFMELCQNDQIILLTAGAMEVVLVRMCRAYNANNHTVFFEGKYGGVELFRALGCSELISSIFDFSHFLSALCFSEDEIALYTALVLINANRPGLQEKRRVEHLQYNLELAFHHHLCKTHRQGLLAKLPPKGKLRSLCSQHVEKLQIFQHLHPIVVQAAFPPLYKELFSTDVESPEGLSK
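Stable Schneider cell line, Gal4 DNA-binding domain fused to ROR gamma, UAS-luciferase. Cmpd 1 hr RT → CuSO4 700 uM final → 20 hr RT → luciferase reagent 10 min → luminescence.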
Gal4-VP16 FLuc = inhibits Gal4-VP16 luciferase reporter, ROR gamma counter-screen. Drosophila S2 Gal4-VP16 UAS-luciferase, luminescence, 20 h. Potency, µM (doses to about 53.6 µM), for inactives: at the highest dose activity, negative = inhibition, actives largely listed as inhibitors. 3.5% of 310,000 active. AID 2546;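 further: Gal4-VP16 expression switched on by copper sulfate through the metallothionein promoter; on the % scale 0 is the no-effect control and ±100 the full control effect; nearly all actives have a fitted effect of over 50% in size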
* marks the source's active call; other numbers are inactive results; i = inactive; ? = inconclusive; . = no result given; [ ] = remark or other dose. Rows were chosen to be rich in hits. Some 6.3% of all compounds tested hit in one or more screens of this group. The call rests on the fitted dose curve; in most records, active means well fitted curve in the direction sought with a large enough effect; inconclusive means small, poorly fitted or top-dose-only effect, or another doubt; inactive means no such curve, though single readings can be large; an effect the other way counts as inactive or inconclusive. Potency means the concentration at half of the fitted maximal effect.

SMILES	HepG2 viability	ATXN2 expr inh	TGFb SMAD3 inh	ATXN viability	RORg inh	Gal4-VP16 FLuc
CNC(=O)CC1C(=O)N(c2ccc(OC)cc2)C(=S)N1NC(=O)c1cccc(F)c1 (stereo not drawn)	10%	26%	12%	i	7.1µM*	?
COCCCNC(=O)c1ccc(NC(=O)N2CCCCc3ccccc32)cc1	-8%	12%	-1%	i	.	.
C/C(=N\Nc1cccc2cccnc12)c1ccccc1O	-12%	20%	18%	i	?	-11%
COc1ccc2[nH]c(C)c(CCN(Cc3cccs3)C(=S)Nc3ccccc3)c2c1	-24%	-31%	?	?	1.8µM*	-22%
COc1ccc(-c2cc(C(F)F)nc(-n3nc(C)cc3C)n2)cc1	-17%	-19%	-41%	i	0.89µM*	1.4µM*
Cc1cc(C(=O)Nc2ccccc2-c2nc(CNC(=O)c3ccc(F)cc3F)c(C)o2)c(C)o1	.	.	.	i	.	.
Cc1ccc(NC(=S)Nc2cccc(S(=O)(=O)Nc3c(C)n(C)n(-c4ccccc4)c3=O)c2)cc1	-20%	10%	-11%	i	11µM*	4%
CN(C)CCN1CCN(C2CN(Cc3ccc([N+](=O)[O-])cc3)S(=O)(=O)C2)CC1 (stereo not drawn)	-3%	6%	0%	i	.	.
CCOc1ccc(NC(=S)N(Cc2ccc(N(C)C)cc2)Cc2ccco2)cc1	-19%	-9%	-44%	i	?	32µM*
CCOc1cc(/C=C/c2ccc3cccc([N+](=O)[O-])c3n2)ccc1OCC(=O)N(C)C	-30%	?	2%	?	?	8%
O=C(NNC(=S)NCc1ccccc1)c1cccnc1	-5%	3%	1%	i	-21%	-5%
CCCCCCn1c(=O)n2n(c1=O)[C@@H]1CN(S(=O)(=O)c3ccc(C)cc3)C[C@]1(O)[C@@H](OC(=O)NC1CC1)C2	3%	5%	-1%	i	.	.
CCc1ccccc1S(=O)(=O)Cc1ccc(C(=O)NCc2ccc(Cl)cc2)o1	-32%	?	?	?	.	.
COC(=O)Cc1ccc(NC(=S)Nc2cccc(C)n2)cc1	5%	3%	-5%	i	4.5µM*	?
CN1CCN(C2Cc3ccc(F)cc3Sc3cc(F)c(Cl)cc32)CC1 (stereo not drawn)	20µM*	?	?	?	.	.
CC(C)(C)c1ccc(-c2n[nH]c(=S)n2C2CCCC2)cc1	-83%	?	?	i	2.5µM*	4.5µM*
CCNc1nc(NCC)nc(N/N=C/c2ccc(N(C)C)cc2)n1	-5%	.	-1%	i	7.9µM*	?
O=C1COc2ccc(N3C(=O)C=CC3=O)cc2N1	.	.	.	.	6.3µM*	10µM*
Cc1ccc(C(=O)N/N=C\c2cccnc2)s1	-4%	12%	14%	i	-19%	-13%
COc1ccc(CNC(=O)c2oc3c(c2C)-c2nn(Cc4ccccc4Cl)cc2CC3)cc1	-29%	.	0%	.	.	.
Cc1[nH]nc2nc(SCC(=O)NCCC3=CCCCC3)n(-c3ccc(Br)cc3)c(=N)c12	-137%	.	16µM*	?	?	?
COc1ccc(OC)c(NC(=O)CSc2c3c(nc4cc(Cl)ccc24)CCCC3)c1	-46%	.	10µM*	.	.	.
CC1(C(=O)NC(=S)N(CCC#N)Cc2cccnc2)CC1(Cl)Cl (stereo not drawn)	.	.	.	.	1.4µM*	?
Cc1c(Cl)cccc1NC(=S)NC1CCCC1	-3%	13%	-15%	i	4.5µM*	5.6µM*
C=CCn1c(CC(C)(C)C)nc2ccccc21	4%	16%	?	i	11µM*	-6%
SMILES	HepG2 viability	ATXN2 expr inh	TGFb SMAD3 inh	ATXN viability	RORg inh	Gal4-VP16 FLuc
COc1cccc(C2CC(=O)Nc3c2ccc(C)c3C)c1OC (stereo not drawn)	-23%	-12%	?	i	.	.
CCC1(c2ccc(O)cc2)NC(=O)NC1=O (stereo not drawn)	.	.	.	.	1%	-6%
CC(C)C(=O)Nc1ccc(NC(=S)NC(=O)c2ccc([N+](=O)[O-])cc2)cc1	27%	-5%	53%	i	10µM*	0%
CC(O)c1cccc(-c2ccc(CN3C[C@]4(CO)O[C@@H](CO)C[C@@H]4S3(=O)=O)cc2)c1 (stereo partly drawn)	4%	2%	-19%	i	.	.
Fc1ccccc1N1CCN(c2ncnc3onc(-c4ccc(Cl)cc4)c23)CC1	-6%	1%	3%	i	.	.
Cc1nc2ccc(NC(=O)c3ccc(S(=O)(=O)N(C)c4ccccc4)cc3)cc2s1	1%	30µM*	?	?	?	-30%
Cc1nc2c(-c3ccccc3)c[nH]n2c(=O)c1Cc1ccccc1	-17%	53%	2%	i	4%	-9%
CCCCOc1cccc(C(=O)Nc2ccc3oc(-c4cccnc4)nc3c2)c1	-3%	-18%	-10%	?	.	.
COc1ccc(NC(=O)C2Cc3c(-c4cccc(C(C)=O)c4)ccnc3O2)cc1 (stereo not drawn)	-14%	-26%	-12%	?	.	.
CCN(CC)S(=O)(=O)c1ccc(C(=O)NCc2ccc3[nH]c4c(c3c2)CCCC4)cc1	0%	5%	0%	i	24%	3%
CCn1c(SCC(N)=O)nc2sc3c(c2c1=O)CCCC3	-21%	1%	-5%	i	11µM*	?
CCCCNC(=S)N1CCN(c2ccccc2Cl)CC1	-4%	-16%	-4%	i	11µM*	16%
Cc1cc(N2CCN(c3ccc([N+](=O)[O-])c4cccnc34)CC2)c2ccccc2n1	3.2µM*	?	?	?	13µM*	7.1µM*
CCOc1cc(/C=C2\CN(C)C/C(=C\c3ccc(O)c(OCC)c3)C2=O)ccc1O	-55%	3.2µM*	?	.	?	?
COc1ccc(C(=O)CCC(=O)Nc2ccccc2C)cc1	-6%	7%	1%	i	.	.
Cc1cc(-c2cc(F)cc3c2OC(CNC(=O)CCn2cncn2)C3)ccc1F (stereo not drawn)	.	.	.	i	.	.
CCCCNC1C(CC)C(CCC)C(C#N)(C#N)C1(C#N)C#N (stereo not drawn)	-54%	-35%	10µM*	?	?	?
CC(C)(C)c1ccc(NC(=O)COC(=O)c2ccccc2OCC(=O)Nc2ccc(Br)cc2)cc1	7%	.	12%	.	.	.
O=C(Nc1nccs1)c1ccc(Br)cc1	-4%	27%	-30%	i	8.9µM*	?
Fc1ccc(CNC(=S)NCc2cccc(Cl)c2)cc1	-43%	-22%	?	i	45%	?
Cc1cc(NC(=O)c2ccc(C)s2)n(-c2nc3ccccc3[nH]2)n1	-24%	.	?	i	5%	-9%
